Where a name gives a salt, the structure may show the parent alone.
Test system: Saccharomyces cerevisiae BY4741 SeMeCo community
Experiment: z-score of subpopulation abundance vs DMSO median, subpopulation auxotrophic for HUM; higher = larger share of this subpopulation than in DMSO controls
Settings: 10 µM; 24 h; SM minimal medium; subpopulation (auxotrophy): HUM
Method: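 Fluorescent four-plasmid SeMeCo (self-establishing metabolically cooperating S. cerevisiae BY4741 community; plasmids pH-mRuby2, pL-mWasabi, pU-eCFP, pM-TagRFP657) was grown 24 h in minimal SM medium with each Selleck FDA-approved drug at 10 µM in 384-well plates. Cells were fixed and imaged by high-content confocal microscopy. For each auxotrophic subpopulation (and the prototroph), a z-score gives the deviation from the DMSO vehicle-control population median.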

Row | SMILES | z-score of subpopulation abundance
1 | Cn1cc(C2=C(c3cn(C4CCN(Cc5ccccn5)CC4)c4ccccc34)C(=O)NC2=O)c2ccccc21 | -0.32
2 | CCCN1C[C@H](CSC)C[C@@H]2c3cccc4[nH]cc(c34)C[C@H]21 [Pergolide Mesylate] | -0.74
3 | CNC1CC(N)C(O)C(OC2OC(CO)C(O)C3OC4(OC(C(N)CO)C(O)C(O)C4O)OC23)C1O (centres undefined) [Hygromycin B] | -0.41
4 | CC[N+](C)(CC)CCOC(=O)C(O)(c1ccccc1)c1ccccc1 [Methylbenactyzine Bromide] | -0.8
5 | Cc1cc(O)ccc1Cl [Chlorocresol] | -0.26
6 | Cc1cc(C(C#N)c2ccc(Cl)cc2)c(Cl)cc1NC(=O)c1cc(I)cc(I)c1O (centres undefined) [Closantel] | 0.04
7 | CC(=O)O[C@H]1C[C@@H]2CC[C@@H]3[C@H](CC[C@@]4(C)[C@H]3C[C@H]([N+]3(C)CCCCC3)[C@@H]4OC(C)=O)[C@@]2(C)C[C@@H]1[N+]1(C)CCCCC1 [Pancuronium dibromide] | -0.72
8 | CCN1CC2(OC(=O)c3ccccc3NC(C)=O)CCC(OC)C34C1C(CC23)C1(O)CC(OC)C2CC4C1(O)C2OC (centres undefined) [Lappaconitine] | 0.34
9 | NCCc1c[nH]c2ccc(O)cc12 [Serotonin HCl] | 0.18
10 | C[N+]1(C)[C@@H]2C[C@@H](OC(=O)[C@H](CO)c3ccccc3)C[C@H]1[C@@H]1O[C@@H]12 [Methscopolamine] | 0.63
11 | CN[C@@H]1[C@@H](O)[C@@H](O[C@@H]2[C@@H](O)[C@H](O[C@H]3O[C@H](CN)CC[C@H]3N)[C@@H](N)C[C@H]2N)OC[C@]1(C)O.CN[C@@H]1[C@@H](O)[C@@H](O[C@@H]2[C@@H](O)[C@H](O[C@H]3O[C@H]([C@@H](C)N)CC[C@H]3N)[C@@H](N)C[C@H]2N)OC[C@]1(C)O.CN[C@@H]1[C@@H](O)[C@@H](O[C@@H]2[C@@H](O)[C@H](O[C@H]3O[C@H]([C@@H](C)NC)CC[C@H]3N)[C@@H](N)C[C@H]2N)OC[C@]1(C)O [Gentamicin Sulfate] | -0.69
12 | C#C[C@]1(O)C=C[C@H]2[C@@H]3CCC4=CC(=O)CC[C@@H]4[C@H]3CC[C@@]21CC [Gestodene] | -0.17
13 | CN(C)[C@@H]1C(=O)C(C(N)=O)=C(O)[C@@]2(O)C(=O)C3=C(O)c4c(O)ccc(Cl)c4[C@@](C)(O)[C@H]3C[C@@H]12 [Chlortetracycline HCl] | 0.05
14 | O=c1cccc2n1C[C@@H]1CNC[C@H]2C1 [Cytisine] | -0.61
15 | CCOC(=O)Nc1ccc(NCc2ccc(F)cc2)cc1N [Retigabine 2HCl] | 0.72
16 | COc1ccc(C(CN(C)C)C2(O)CCCCC2)cc1 (centres undefined) [Venlafaxine HCl] | 0.07
17 | CN1[C@@H]2C[C@@H](OC(=O)[C@H](CO)c3ccccc3)C[C@H]1[C@@H]1O[C@@H]12 [Scopolamine HBr trihydrate] | -0.05

Row | SMILES | z-score of subpopulation abundance
18 | CC1(C)SC2C(N)C(=O)N2C1C(=O)O (centres undefined) [6-Aminopenicillanic acid] | 0.65
19 | C[C@@H]1CC[C@H]2[C@@H](C)C(=O)O[C@@H]3O[C@@]4(C)CC[C@@H]1[C@]32OO4 [Artemisinin] | -0.49
20 | NC(=O)CN1CCCC1=O [Piracetam] | 1.72
21 | COc1ccc2c3c([nH]c2c1)C(C)=NCC3 [Harmaline] | -6.26
22 | CC(=O)OCC1=C(C(=O)O)N2C(=O)C(N)C2SC1 (centres undefined) [7-Aminocephalosporanic acid] | 0.03
23 | Nc1ccncc1 [4-Aminopyridine] | -0.37
24 | O=C(O[C@H]1C[C@H]2CC[C@@H](C1)[N+]21CCCC1)C(O)(c1ccccc1)c1ccccc1 [Trospium chloride] | -0.32
25 | C=CC[C@]1(O)CC[C@H]2[C@@H]3CCC4=CC(=O)CCC4=C3C=C[C@@]21C [Altrenogest] | -0.44
26 | CC[C@@]1(O)C(=O)OCc2c1cc1n(c2=O)Cc2cc3ccccc3nc2-1 [Camptothecin] | -0.54
27 | O=C(O[C@H]1C[N+]2(CCCOc3ccccc3)CCC1CC2)C(O)(c1cccs1)c1cccs1 [Aclidinium Bromide] | 0.22
28 | CN(C)C(=O)Oc1ccc[n+](C)c1 [Pyridostigmine Bromide] | 0.11
29 | Oc1cc(Cl)ccc1Oc1ccc(Cl)cc1Cl [Triclosan] | -1.9
30 | N#Cc1nn(-c2c(Cl)cc(C(F)(F)F)cc2Cl)c(N)c1[S+]([O-])C(F)(F)F (centres undefined) [Fipronil] | -0.76
31 | COc1cc2c(cc1OC)C1CC(=O)C(CC(C)C)CN1CC2 (centres undefined) [Tetrabenazine (Xenazine)] | -0.9
32 | COc1ccc(C=O)cc1 [p-Anisaldehyde] | -0.95
33 | CN(C)[C@@H]1C(=O)C(C(N)=O)=C(O)[C@@]2(O)C(=O)C3=C(O)c4c(O)cccc4[C@@](C)(O)[C@H]3C[C@@H]12 [Tetracycline HCl] | 0.07
34 | CC(C)N(CCC(C(N)=O)(c1ccccc1)c1ccccn1)C(C)C (centres undefined) [Disopyramide] | -0.19

From the supplement of paper PMC8975748
